Assay outcomes: PubChem, National Center for Advancing Translational Sciences (NCATS)
The list is not random: actives were taken first. Their share in the collection is about 7.5%.
ELG1 genotox: genotoxicity induction in ELG1-luciferase HEK293T cells; HEK293T ELG1-luciferase reporter, luminescence, 16 h; Potency, µM (titrated, usually from 46 µM), without a hit: top-dose activity change, positive = activation, hits mostly activators; 1.3% of 330,000 active; further: % of control where 0% means no effect; nearly all actives have a fitted effect of over 60% in size
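Cells (2,000/well) expressing the ELG1-luciferase fusion are dosed by pin tool and kept 16 hr at 37 °C, 5% CO2. Signal comes from ONE-Glo luciferase reagent after 30 min at room temperature.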
FLuc counter: inhibits or activates purified firefly luciferase, miR-21 counter-screen | Potency, µM (top dose mostly 57.5 µM), without a hit: at the top dose activity change, negative = inhibition, hits mostly inhibitors | purified FLuc, Km substrates, luminescence inhibition | 6.9% of 360,000 active | P08659 | AID 588342;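 further: plate controls were vehicle for no effect and reference inhibitor for full effect; nearly all actives have a fitted effect of over 55% in size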
Target sequence (P08659 whole entry, looked up): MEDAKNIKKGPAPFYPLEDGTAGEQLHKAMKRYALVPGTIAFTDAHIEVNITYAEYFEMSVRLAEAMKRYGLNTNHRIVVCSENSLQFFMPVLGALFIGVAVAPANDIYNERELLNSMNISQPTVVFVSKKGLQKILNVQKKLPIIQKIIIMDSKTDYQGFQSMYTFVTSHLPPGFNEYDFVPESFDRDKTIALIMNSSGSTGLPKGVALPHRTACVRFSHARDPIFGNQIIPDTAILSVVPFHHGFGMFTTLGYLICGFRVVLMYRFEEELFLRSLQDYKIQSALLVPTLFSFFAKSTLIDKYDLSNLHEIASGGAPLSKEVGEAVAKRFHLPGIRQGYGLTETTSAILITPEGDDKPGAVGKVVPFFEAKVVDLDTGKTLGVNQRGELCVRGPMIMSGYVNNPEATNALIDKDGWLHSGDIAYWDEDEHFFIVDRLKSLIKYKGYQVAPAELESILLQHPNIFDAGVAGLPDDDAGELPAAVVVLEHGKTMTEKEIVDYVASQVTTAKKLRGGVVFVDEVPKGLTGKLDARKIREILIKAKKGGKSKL
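Purified P. pyralis luciferase, 10 nM final, with Km-level 10 uM D-luciferin and 10 uM ATP in 50 mM Tris acetate pH 7.5, 10 mM Mg acetate, 0.01% Tween-20, 0.05% BSA; 6-point qHTS titration about 60 µM downward; luminescence read.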
Rab9 prom act: Rab9 promoter activation | Huh7 Rab9 promoter-luciferase reporter, luminescence, 24 h | Potency, µM (highest dose often 9.22 µM), inactives show top-dose activation, negative = inhibition, actives largely listed as activators | 2.8% of 320,000 active | AID 485297; further: % of control where 0% means no effect; nearly all actives have a fitted effect of over 60% in size
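Cells were plated at 1500 per well in reduced-serum medium with 10% FBS and left 2 h. Compound in DMSO was then added for 24 h at 37 °C. Reporter signal was read by luminescence after 10 min with luciferase detection reagent.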
NPC1 prom act: NPC1 promoter activation; Huh7 NPC1 promoter luciferase reporter, 24 h; Potency, µM (series often up to 9.22 µM), without a hit: at the highest dose activation, hits mostly activators; 2.4% of 320,000 active; further: % of control where 0% means no effect; nearly all actives have a fitted effect of over 60% in size
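Quantitative HTS used a cell-based reporter: Huh7 cells stably bearing the NPC1 promoter upstream of luciferase were treated with compounds for 24 h, and promoter activation was read as luminescence.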
KinaseGlo FLuc: Kinase-Glo luciferase inhibition (counter-screen). Kinase-Glo luciferase, ATP luminescence, 8 min. Potency, µM (doses to about 38.3 µM), for inactives: at the highest dose activity change, negative = inhibition, actives largely listed as inhibitors. 0.28% of 200,000 active. Q27757; further: on the % scale 0 is the no-effect control and ±100 the full control effect; nearly all actives have a fitted effect of over 60% in size
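Inhibition of Kinase-Glo luciferase light generation was assessed at 10 uM ATP in pH 7.2 imidazole buffer, with luminescence measured after eight minutes at ambient temperature.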
SMN2 splice enh: increases expression of the SMN2 splice variant; HEK293 SMN2-luciferase splicing reporter, luminescence, 30-36 h; Potency, µM (highest dose often 46.1 µM), for the others: at the highest dose activity change, positive = activation, usual class: activators; 2.8% of 210,000 active; further: % of control where 0% means no effect; nearly all actives have a fitted effect of over 55% in size
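HEK293 cells carry an SMN2 minigene-luciferase reporter in which exon 7 inclusion puts luciferase in frame. Cells were seeded at 2000 cells/well, attached for 10-12 hours, then exposed to compounds for 30-36 hours at 37C before ONE-Glo luminescence.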
Starred values were filed as active, the others as inactive; ? = inconclusive; . = no result shown; [ ] = remark or other dose. The call rests on the fitted dose curve; in most records, active means well fitted curve in the direction sought with a large enough effect; inconclusive means small, poorly fitted or top-dose-only effect, or another doubt; inactive means no such curve, though single readings can be large; an effect the other way counts as inactive or inconclusive. Potency means the concentration at half of the fitted maximal effect.

SMILES | ELG1 genotox | FLuc counter | Rab9 prom act | NPC1 prom act | KinaseGlo FLuc | SMN2 splice enh
Cc1ccc(C(=O)CSc2nc(C)cc(C)c2C(=O)Nc2cccc(C)c2)cc1 | . | -13% | . | . | . | .
CNc1ccccc(-c2ccc3ccccc3n2)c1=O | ? | 9.5µM* | 3.5µM* | ? | -4% | 11µM*
O=C1C2C3C=CC(CC3)C2C(=O)N1/N=C/c1c[nH]c2ccccc12 (configuration not stated) | 25% | 9.5µM* | ? | ? | -2% | 92%
COc1cccc(C(=O)COc2ccc(NC(=O)c3ccccc3)cc2)c1 | -1% | 3.4µM* | -1% | 1% | . | .
COC(=O)c1ccc(-c2sc3nc(N4CCOCC4)c4c(c3c2N)CC(C)(C)OC4)o1 | 1% | -2% | 0% | 1% | 3% | 32µM*
CCC(=O)Nc1cc2nn(-c3ccc(OC)cc3)nc2cc1C | 0.41µM* | 0.3µM* | ? | 0.1µM* | -8% | -9%
Cc1ccc(CNC(=O)Nc2ccc(Cl)cc2)cc1 | ? | -8% | 4µM* | ? | . | .
COC(=O)c1ccccc1NC(=O)c1c(NC(=O)c2ccco2)sc2c1CCC(C(C)(C)C)C2 (configuration not stated) | . | 1% | . | . | . | -6%
COC(=O)c1ccc(NC(=O)CSc2nc(C)cc(C)c2C(=O)Nc2ccccc2)cc1 | . | -10% | . | . | . | .
COc1cc2nc(N(C)CCCNC(=O)[C@@H]3CCCO3)nc(N)c2cc1OC | . | . | . | . | -2%[17.1 µM] | 0%[20.6 µM]
CCOC(=O)N1CCc2c(sc3c2c(=O)n(Cc2ccccc2)c(=O)n3CC(=O)Nc2ccc(C)c(C)c2)C1 | . | 1% | . | . | . | -7%
O=C(N/N=C/c1ccc(F)cc1)c1cc(-c2ccco2)nc2ccccc12 | 1% | 3µM* | -4% | -18% | -4% | 6%
CN(C)S(=O)(=O)N1CCC(Oc2cccc(C(=O)N3CCSCC3)c2)CC1 | -5% | 1% | 2% | 3% | . | .
O=[N+]([O-])c1ccccc1S(=O)(=O)Nc1ccc(-c2ccc(N3CCCC3)nn2)cc1 | 20% | -28% | 26% | -2% | . | .
CC(=O)Nc1ccc2c(c1)C(=Nc1ccc(C(=O)O)cc1)c1ccccc1-2 | . | . | . | . | -2%[7.66 µM] | 2%[9.22 µM]
O=c1c2cccc3c(N4CCOCC4)ccc(c32)c2nc3ccccc3n12 | ? | 5.4µM* | 1% | -1% | -6% | -21%
c1ccc(C(c2cccc3c2ccc2ccccc23)[C@H](c2ccccc2)c2cccc3c2ccc2ccccc23)cc1 (some centres not stated) | . | . | . | . | -3%[7.66 µM] | -1%[9.22 µM]
CCc1ccc(NC(=O)C(=O)NCc2ccccn2)cc1 | ? | 19µM* | 3.5µM* | ? | -3% | .
Cc1csc(N/N=C/c2ccc([N+](=O)[O-])cc2)n1 | 10% | ? | 2.8µM* | ? | . | .
COc1ccc(/C=N/NC(N)=S)cc1 | 5% | ? | 1% | 1% | . | .
Cc1ccc(Cn2nc(C)cc2C(=O)Nc2ccc(Cl)cc2)cc1 | 3% | ? | 9% | 15% | . | .
Cc1c(C(=O)N2CCc3ccccc32)oc2ccccc12 | 3.7µM* | 0.95µM* | 3.5µM* | ? | -13% | 3.5µM*
CO/N=C(/C(=O)N[C@@H]1C(=O)N2C(C(=O)O)=CCS[C@H]12)c1cnc(N)s1 | -3% | -6% | 2% | -3% | . | .
Cc1cccc(C(=O)Nc2cccc(OCC(=O)O)c2)c1 | 1% | 15µM* | -8% | -4% | ? | .
COc1ccccc1Cc1nc2ccccc2nc1SCC(=O)Nc1ccccc1C(F)(F)F | . | -7% | . | . | . | .
SMILES | ELG1 genotox | FLuc counter | Rab9 prom act | NPC1 prom act | KinaseGlo FLuc | SMN2 splice enh
OCCNc1ncnc2c1ncn2[C@@H]1O[C@@H](CO)[C@H](O)[C@@H]1O | . | . | . | . | -7%[7.66 µM] | 7%[9.22 µM]
O=C(/C=C/c1ccc([N+](=O)[O-])cc1)c1cccs1 | 5% | -17% | 12% | -1% | . | .
CC(=O)N1CCC(N(CCN2CCOCC2)C(=S)Nc2c(C)cccc2C)CC1 | 1% | 0% | -1% | 1% | -3% | -4%[1.84 µM]
N#C/C(=C\Nc1ccc2c(c1)OCCO2)c1nc(-c2ccccc2)cs1 | ? | 3% | -12% | 0% | 2% | -15%
Cc1ccccc1NS(=O)(=O)c1ccc2[nH]cc(C(=O)NCCc3ccccc3)c(=O)c2c1 | . | ? | -3% | 1% | . | .
CCC(=O)Oc1ccc(C(=O)Nc2ccc([N+](=O)[O-])cc2)cc1 | 9% | -11% | ? | 2.8µM* | -1% | 14µM*
CNS(=O)(=O)c1cccc(C(=O)OCC(=O)Nc2ccc(-c3nc4ccc(C)cc4s3)cc2)c1 | 0.73µM* | 4.8µM* | ? | 0.5µM* | -3% | 1.1µM*
Brc1ccc(CSc2ncn[nH]2)cc1 | 1% | -5% | 11% | 0% | -4% | 4%
Cc1cccc(NC(=S)NC(=O)/C=C/c2ccco2)n1 | ? | ? | 3.5µM* | ? | -2% | -5%
Cc1c(OC(C)C(=O)NCC(O)c2ccccc2)ccc2c3c(c(=O)oc12)CCC3 (configuration not stated) | 6% | -2% | -2% | -4% | . | .
Cc1cc(C(=O)N/N=C/c2c(C)nn(-c3ccccc3)c2C)c(C)o1 | 8% | 21µM* | ? | 22% | . | .
CCN(CC)CCOc1c(Br)ccc2c1sc1nc3n(c(=O)c12)CCC3 | ? | -2% | -3% | -1% | -1% | -29%
CCOc1ccc(-c2nonc2NC(=O)c2oc3ccc(Br)cc3c2C)cc1 | . | -4% | . | . | . | -5%
Cc1ccc(-n2ncc3c(NCCc4ccccc4)ncnc32)cc1 | . | 24µM* | . | . | . | .
Cc1ccc(C(=O)COC(=O)C(C)N2C(=O)C3C4C=CC(C4)C3C2=O)cc1C (configuration not stated) | 2% | 13µM* | 0% | -3% | . | .
O=S(=O)(c1ccc(Br)cc1)c1nc(-c2ccco2)oc1SCc1ccccc1F | . | -7% | . | . | . | -13%
CNC(=S)N/N=C(\C)c1ccc2c(c1)OCO2 | 6% | 0% | 0% | 1% | -2% | 7%
Oc1ccc(N=Nc2ccc3ccccc3c2)cc1 | 2.3µM* | 1.1µM* | ? | 3.5µM* | . | .
Clc1ccccc1CSc1nc2ccncc2[nH]1 | 18µM* | 15µM* | 3.5µM* | ? | ? | 13µM*
CC(=O)c1ccc(S(=O)(=O)Nc2ccc(-c3ccc(N4CCCCCC4)nn3)cc2)cc1 | . | 11µM* | . | . | . | .
Cc1cccc(-c2cc3nc(C)cc(NCCCn4ccnc4)n3n2)c1 | ? | 15µM* | -8% | 2% | -3% | -13%
O=C(OCc1ccc(Cl)cc1)c1cnccn1 | -1% | -4% | 6% | 4% | -5% | 19%
CCN(CC)c1nc(C)nc2c1cnn2CCc1ccccc1 | 12µM* | 19µM* | ? | ? | -3% | 22µM*
Cc1nc2c(C(=O)Nc3ccc(N4CCCC(O)C4)cc3)snc2c(=O)[nH]1 (configuration not stated) | 12% | 3µM* | 2% | 17% | . | .
COC(=O)Cc1[nH]n(-c2ccccc2)c(=O)c1C(C)=Nc1ccccc1 | 10% | ? | 3.2µM* | ? | -2% | -14%
